# Source: PubChem BioAssay AID488969 (Vanderbilt High Throughput Screening Facility, 2010)
# Over roughly 110,000 compounds, “z-score” has its median near -0.1; the highest 2% begin near 2. This is one part of a sample in which the highest values are shown more often than they occur. Activity calls are given as the source filed them.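 Rule for the calls: active = z-score in the third read window above 3 or below -3; inactive = the rest.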
# Biological target: Metabotropic glutamate receptor 8 (Rattus norvegicus) (UniProt P70579)
# Experiment: rat mGluR8 modulators via GIRK flux, primary screen, cell-based, thallium flux, HTS (AID 488969)
# Conditions: HEK293 rat mGluR8, GIRK (G protein-gated inwardly rectifying potassium channel) thallium flux, FluoZin2; at 10 µM; stronger effect = higher value; submaximal glutamate (EC20) added with thallium
# Sequence of Metabotropic glutamate receptor 8 (Rattus norvegicus) (P70579 whole entry, looked up): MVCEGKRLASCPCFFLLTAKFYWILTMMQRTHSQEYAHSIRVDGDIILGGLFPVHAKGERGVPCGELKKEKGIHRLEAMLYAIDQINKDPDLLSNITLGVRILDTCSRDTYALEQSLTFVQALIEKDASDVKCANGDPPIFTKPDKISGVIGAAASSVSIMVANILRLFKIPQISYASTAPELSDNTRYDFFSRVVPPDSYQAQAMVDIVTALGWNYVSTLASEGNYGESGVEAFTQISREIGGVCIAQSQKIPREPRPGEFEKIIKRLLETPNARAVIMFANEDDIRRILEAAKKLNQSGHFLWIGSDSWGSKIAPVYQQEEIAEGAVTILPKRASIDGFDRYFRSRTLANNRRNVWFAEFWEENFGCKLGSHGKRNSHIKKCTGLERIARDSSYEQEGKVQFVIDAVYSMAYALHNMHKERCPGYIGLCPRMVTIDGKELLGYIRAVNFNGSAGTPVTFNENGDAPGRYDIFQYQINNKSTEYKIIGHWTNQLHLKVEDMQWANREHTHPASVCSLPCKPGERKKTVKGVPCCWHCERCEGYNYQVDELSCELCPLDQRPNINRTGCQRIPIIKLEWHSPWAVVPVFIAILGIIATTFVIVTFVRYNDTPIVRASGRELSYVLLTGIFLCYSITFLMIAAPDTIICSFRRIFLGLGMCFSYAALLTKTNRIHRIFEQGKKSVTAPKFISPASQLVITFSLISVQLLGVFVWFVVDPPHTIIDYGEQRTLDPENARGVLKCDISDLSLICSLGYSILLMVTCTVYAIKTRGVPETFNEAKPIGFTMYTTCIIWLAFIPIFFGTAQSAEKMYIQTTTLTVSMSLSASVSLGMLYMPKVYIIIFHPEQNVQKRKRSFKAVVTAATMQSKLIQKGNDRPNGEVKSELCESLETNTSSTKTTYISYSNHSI
row,SMILES,z-score
1,COc1ccccc1NC(=O)CS(=O)(=O)c1cccc2nsnc12,1.99
2,CC(c1ccco1)N(C(=O)c1ccccc1NS(=O)(=O)c1cc([N+](=O)[O-])ccc1Cl)c1ccccn1 (configuration not stated),2.18
3,CCc1ccc(NC(=S)NNC(=O)c2ccccc2OC(F)F)cc1,3.63 (active)
4,O=C(c1cccc(Br)c1)c1cn(-c2ccccc2)nc1C(=O)c1ccccc1,-0.106
5,CC(=O)Nc1ccc(Oc2ncccn2)cc1,7.84 (active)
6,COc1ccccc1-n1c(SCC(=O)N2CCCCC2)nnc1-c1ccccc1O,-0.514
7,Cn1nc(Oc2nc(N3CCOCC3)nc(N3CCOCC3)n2)ccc1=O,0.165
8,Cc1ccc(S(=O)(=O)Nc2ccc3c(c2)CCC3)cc1,-0.101
9,CCC(C)N(C)Cc1cccc(C2(O)CCN(S(=O)(=O)c3ccc(F)cc3)CC2)c1 (configuration not stated),-0.276
10,O=C1CCN(C(=O)Nc2cccc(Cl)c2)N1,-0.0566
11,O=C(CCCCl)NC(=S)Nc1cc(C(F)(F)F)ccc1N1CCOCC1,0.012
12,CCn1nc(C(=O)N2CCN(Cc3ccc4c(c3)OCO4)CC2)c2ccccc2c1=O,-0.474
13,Cc1cc(C)c(S(C)(=O)=O)c(Oc2ccccc2C)n1,-0.0363
14,CCOC(=O)c1nc2cc3n(c(C)c-2c1C)C(C)C(CC)=C3C (configuration not stated),2.31
15,S=c1[nH]nc(-c2ccco2)n1/N=C/C=C/c1ccco1,-0.366
16,O=C(N/N=C/c1cccs1)C1COc2ccccc2O1 (configuration not stated),0.238
17,Oc1ccc(/C=N/N=C(c2ccccc2)c2ccccc2)c(O)c1O,-0.213
18,CCN1C(=O)CC(N2CCN(c3ccc(C(=O)c4ccccc4)cc3)CC2)C1=O (configuration not stated),-0.153
19,COc1ccccc1N1CCN(CCCC(=O)c2ccc(F)cc2)CC1,-0.123

row,SMILES,z-score
1,O=C(NC1CCc2ccccc21)C1CCN(S(=O)(=O)c2ccc(-n3cnnn3)cc2)CC1 (configuration not stated),0.204
2,CCOC(=O)C1CCCN(C(=O)COc2ccccc2O)C1 (configuration not stated),0.0285
3,COc1ccccc1NC(=O)COc1ccc(C(F)(F)F)cc1[N+](=O)[O-],4.19 (active)
4,COC(=O)c1cc(NC(=O)c2c(Cl)cnn2C)cc(C(=O)OC)c1,-0.191
5,CC(NC(=O)COC(=O)c1cc(NS(=O)(=O)c2ccc(Cl)c([N+](=O)[O-])c2)ccc1O)C1CC2CCC1C2 (configuration not stated),-0.436
6,Cc1ccnc(N2CCC(C(=O)NNC(=O)COc3cccc4ccccc34)CC2)n1,0.336
7,CC1SCC(=O)N(CC(=O)NCc2ccccc2)C1=O (configuration not stated),-0.233
8,CS(=O)(=O)N(CC(N)=O)c1ccc2c(c1)OCO2,-0.00195
9,COc1cc(S(=O)(=O)N2CCOCC2)ccc1NC(=O)COC(=O)CC12CC3CC(CC(C3)C1)C2,0.016
10,CCN(CC)C(=O)/C(=C\c1cccc([N+](=O)[O-])c1)NC(=O)c1ccco1,-0.281
11,O=C(O)CCCN1C(=O)C2C3CCC(O3)C2C1=O (configuration not stated),-0.35
12,CCCCOc1ccc(C(=O)NNC(=S)NC(=O)CC)cc1,4.28 (active)
13,COC(=O)c1cn(-c2ccccc2)c(C)c1C(=O)OC,-0.11
14,S=c1[nH]nc(CSc2nc3ccccc3s2)n1C1CCCCC1,14.9 (active)
15,Cc1ccc(S(=O)(=O)N2CCCCC2)cc1NC(=O)COC(=O)Cc1ccc(Cl)cc1,-0.0868
16,O=C(NCc1cc(C(F)(F)F)cc(C(F)(F)F)c1)C1CC(c2c(Cl)cccc2Cl)=NO1 (configuration not stated),-0.111
17,COc1cccc(CNC(=O)C2CCN(Cc3cnn(-c4ccccc4)c3-n3cccc3)CC2)c1,2.66
18,O=C(NNC(=S)NC(=O)c1ccccc1[N+](=O)[O-])c1ccccc1Cl,-0.333
19,CCOC(=O)C(NC(=O)NCc1ccc(OC)cc1)(OCC)C(F)(F)F (configuration not stated),-0.306

row,SMILES,z-score
1,COCCCNCCOCCSc1ccc(Cl)cc1,0.918
2,CC12CNCC(C)(CN(C(c3ccccc3)c3ccccc3)C1)C2,1.25
3,Cc1nc2ccccc2n1CC(O)Cn1c2ccccc2c2ccccc21 (configuration not stated),0.752
4,CC1CCc2c(C(=O)Nc3ccc(OC(F)(F)F)cc3)csc2C1 (configuration not stated),-0.225
5,C=CCOC(=O)Nc1c(C(=O)OC)[nH]c2ccc(Cl)cc12,-0.103
6,CC1=NN2C(=N)/C(=C\c3ccc(SCc4ccccc4)o3)C(=O)N=C2S1,-0.21
7,CCCn1c(=S)[nH]c2cc(C(=O)N3CCN(c4ccccc4OC)CC3)ccc2c1=O,0.596
8,Cn1cccc1Cc1nnc(SCC(=O)N2CCN(c3ccccc3)CC2)n1-c1ccc(F)cc1,-0.223
9,C/C(=N\NC(=O)c1ccccc1O)c1ccc(Br)s1,2.99
10,Cc1cccc(NC(=O)NC(=S)NC(=O)c2ccccc2)c1,2.86
11,O=C(NCc1cccnc1)/C(=N\O)c1ccccc1,2.02
12,O=C(Cc1ccccc1)NC(NNc1ccccc1)(C(F)(F)F)C(F)(F)F,-0.447
13,CC(=O)N1CCN=C1SCc1ccc(Br)cc1,2.58
14,CCOC(=O)Cn1c(=N)n(CCOc2ccc(OC)cc2)c2ccccc21,2.74
15,NC(=O)c1oc2ccccc2c1NC(=O)c1nc2ccccc2s1,-0.927
16,CCOC(=O)C1C(=O)C=C(/C=C/c2ccccc2)CC1c1ccc(Cl)cc1 (configuration not stated),-0.123
17,Cc1sc(NC(=S)NC(=O)C(C)(C)C)c(C(N)=O)c1C,-0.0974
18,OC(CSc1ccccc1Cl)CN1CCN(c2ccc(F)cc2)CC1 (configuration not stated),-0.618
19,CC1=CC(C)(C)n2c(O)c(N=NC(N)=S)c3cc(C)cc1c32,1.04
